The values below come from PubChem BioAssay (NCATS).

Experiment in all cases: qHTS profiling for inhibitors of Plasmodium falciparum proliferation (AID 504749); further: nearly all actives have a fitted effect of over 60% in size
Holding throughout (settings): P. falciparum in erythrocytes, SYBR Green DNA, 72 h; series mostly up to 28.7 µM
Background: qHTS replaces the single test concentration by a dilution series.

One assay deals with ATS189. The method in brief: (§1)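 P. falciparum-infected erythrocytes (0.3% parasitemia, 2.5% hematocrit final) were exposed to compounds for 72 h at 37 C in 5% CO2, then lysed with SYBR Green buffer overnight at room temperature; parasite DNA fluorescence was normalized to artemisinin and DMSO controls.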
Another assay concerns ATS95. In a few lines: as §1
For another assay, the system named is C2A. In a few lines: as §1
A further assay has as its system CP185. The method in brief: as §1
A further assay deals with CP191. The method in brief: as §1
The subject of another assay is CP192. In a few lines: as §1
In the next assay the test system is CP194. The method in brief:
as §1

The next assay has as its system CP201. The method in brief: as §1
A further assay concerns CP203. In a few lines: as §1
For a further assay, the system named is CP211. The method in brief: as §1
The next assay has as its system CP215. In a few lines: as §1
In a further assay the test system is CP217. In a few lines:
as §1

A further assay concerns CP237. In a few lines:
as §1

The subject of the next assay is CP238. The method in brief: as §1
A further assay concerns CP247. In a few lines: as §1
For another assay, the system named is CP250. In a few lines: as §1
Another assay deals with CP252. In a few lines:
as §1

The subject of the next assay is CP256. The method in brief:
as §1

A further assay relates to CP260. The method in brief: as §1
The next assay concerns CP262. The method in brief: as §1

Results filed as inconclusive are left out. Active and inactive are the calls of the source. The call rests on the fitted dose curve; in most records, active means well fitted inhibition curve with a large enough effect; inconclusive means small, poorly fitted or top-dose-only effect; inactive means flat fitted curve, though single readings scatter.
Potency means the concentration at half of the fitted maximal effect.

As to `CCCCCCCCCCCCCC[N+](C)(C)Cc1ccccc1`, the Potency with ATS189 is 7080 nM (active); in the assay with ATS95, 7080 nM (active); with C2A, 3980 nM (active); in the assay on CP185 it was 6310 nM (active); in the assay on CP191, 2510 nM (active); in the assay on CP192, 6750 nM (active). In addition, the Potency in the assay on CP194 is 6750 nM (active); in the assay with CP201, 7570 nM (active); in the assay with CP203, 6010 nM (active); in the assay on CP211, 4260 nM (active); in the assay on CP215, 5360 nM (active); with CP217, 5620 nM (active). The Potency was 5620 nM (active) with CP237; 7080 nM (active) in the assay on CP238; 5620 nM (active) with CP247; 11200 nM (active) in the assay with CP250; 7940 nM (active) with CP252; 7940 nM (active) in the assay on CP256. In addition, the Potency in the assay with CP260 is 5010 nM (active); in the assay on CP262, 4260 nM (active).
On to `O=C(O)CCC(=O)Nc1ccc(S(=O)(=O)Nc2nccs2)cc1`, for which the Potency entry with ATS189, in the assay with ATS95, with C2A, in the assay on CP185, in the assay on CP191 and in the assay with CP192 was “inactive” in each case. For the same compound, the Potency entry with CP194, in the assay with CP201, in the assay on CP203, in the assay on CP211, in the assay with CP215 and in the assay on CP217 was “inactive” throughout. Also, the Potency result in the assay with CP237, with CP238, in the assay on CP247, in the assay with CP250, in the assay on CP252 and with CP256 was “inactive” each time. Moreover, the Potency entry in the assay on CP260 and with CP262 was “inactive” throughout.
For `CCN(CC)CCNC(=O)COc1ccc(OC)cc1`, the Potency result in the assay on ATS189, with ATS95, in the assay with C2A, in the assay with CP185, in the assay on CP191 and in the assay with CP192 was “inactive” in each case. In addition, the Potency result in the assay with CP194, in the assay with CP201, in the assay with CP203, in the assay with CP211, in the assay with CP215 and with CP217 was “inactive” throughout. Besides, the Potency result in the assay with CP237, in the assay with CP238, in the assay with CP247, in the assay with CP250, with CP252 and with CP256 was “inactive” throughout. Besides, the Potency entry in the assay with CP260 and in the assay with CP262 was “inactive” each time.
On to `OC1C(O)C(O)C(O)C(O)C1O` (stereo not given), for which the Potency result in the assay on ATS189, in the assay with ATS95, with C2A, in the assay on CP185, with CP191 and in the assay on CP192 was “inactive” throughout. Also, the Potency entry in the assay with CP194, in the assay with CP201, in the assay with CP203, in the assay with CP211, with CP215 and in the assay on CP217 was “inactive” each time. In addition, the Potency result with CP237, in the assay on CP238, with CP247, in the assay on CP250, in the assay on CP252 and in the assay with CP256 was “inactive” in each case. Further, the Potency result in the assay with CP260 and in the assay on CP262 was “inactive” in each case.
On to `CCCCC(CC)COC(=O)c1ccc(N(C)C)cc1` (stereo not given), for which the Potency result in the assay with ATS189, in the assay with ATS95, in the assay with C2A, with CP185, in the assay with CP191 and in the assay with CP192 was “inactive” in each case. In addition, the Potency result in the assay with CP194, in the assay on CP201, in the assay with CP203, in the assay on CP211, with CP215 and in the assay with CP217 was “inactive” each time. Further, the Potency result with CP237, with CP238, in the assay on CP247, in the assay with CP250, in the assay on CP252 and with CP256 was “inactive” each time. Moreover, the Potency result with CP260 and in the assay with CP262 was “inactive” in each case.
Consider `Cc1ccc(S(=O)(=O)NC(=O)NC2CCCC2)cc1`, for which the Potency result with ATS189, in the assay on ATS95, in the assay on C2A, in the assay on CP185, in the assay on CP191 and in the assay on CP192 was “inactive” each time. Further, the Potency result in the assay on CP194, in the assay on CP201, in the assay with CP203, in the assay with CP211, in the assay with CP215 and with CP217 was “inactive” each time. In addition, the Potency result in the assay on CP237, in the assay with CP238, with CP247, in the assay with CP250, in the assay on CP252 and with CP256 was “inactive” throughout. The Potency entry with CP260 and with CP262 was “inactive” each time.
As for `CC1=C(C(=O)O)N2C(=O)[C@@H](NC(=O)[C@H](N)c3ccccc3)[C@H]2SC1`, the Potency entry with ATS189, in the assay on ATS95, in the assay on C2A, with CP185, in the assay on CP191 and in the assay with CP192 was “inactive” throughout. Moreover, the Potency entry with CP194, with CP201, with CP203, in the assay on CP211, in the assay on CP215 and with CP217 was “inactive” each time. Further, the Potency result with CP237, in the assay on CP238, in the assay on CP247, with CP250, with CP252 and in the assay on CP256 was “inactive” throughout. In addition, the Potency entry in the assay on CP260 and in the assay with CP262 was “inactive” throughout.
Consider `CCCCCCCCCCCCCC(=O)OC(C)C`, for which the Potency entry with ATS189, in the assay with ATS95, with C2A, in the assay on CP185, with CP191 and in the assay on CP192 was “inactive” in each case. Besides, the Potency result in the assay with CP194, in the assay on CP201, in the assay on CP203, with CP211, in the assay on CP215 and in the assay with CP217 was “inactive” each time. The Potency entry in the assay on CP237, in the assay on CP238, in the assay on CP247, in the assay on CP250, with CP252 and in the assay on CP256 was “inactive” in each case. The Potency result in the assay on CP260 and in the assay with CP262 was “inactive” in each case.
As to `CCN1/C(=C/C=C/c2sc3ccccc3[n+]2CC)Sc2ccccc21`, the Potency was 158 nM (active) in the assay on ATS189; 178 nM (active) in the assay with ATS95; 126 nM (active) in the assay with C2A; 112 nM (active) with CP185; 100 nM (active) in the assay with CP191; 379 nM (active) with CP192. Moreover, the Potency in the assay with CP194 is 478 nM (active); with CP201, 849 nM (active); in the assay with CP203 it was 675 nM (active); in the assay with CP211, 379 nM (active); in the assay with CP215, 675 nM (active); with CP217, 178 nM (active). For the same compound, the Potency in the assay with CP237 was 158 nM (active); in the assay with CP238, 126 nM (active); with CP247, 251 nM (active); in the assay with CP250, 178 nM (active); in the assay with CP252, 141 nM (active); in the assay with CP256, 100 nM (active). Also, the Potency in the assay with CP260 is 158 nM (active); with CP262, 190 nM (active).
Regarding `CCCCN=C(N)N=C(N)N`, the Potency result in the assay on ATS189, with ATS95, in the assay on C2A, in the assay on CP185, in the assay on CP191 and with CP192 was “inactive” each time. For the same compound, the Potency result with CP194, in the assay on CP201, in the assay with CP203, in the assay with CP211, in the assay with CP215 and in the assay with CP217 was “inactive” in each case. For the same compound, the Potency entry in the assay on CP237, in the assay on CP238, in the assay with CP247, in the assay on CP250, in the assay on CP252 and with CP256 was “inactive” in each case. Also, the Potency entry with CP260 and in the assay with CP262 was “inactive” throughout.
For `NC(=O)n1c(O)c(C(=O)c2cccs2)c2cc(Cl)ccc21`, the Potency entry with ATS189, in the assay with ATS95, with C2A, in the assay with CP185, with CP191 and in the assay on CP192 was “inactive” throughout. Further, the Potency result in the assay on CP194, with CP201, with CP203, in the assay with CP211, in the assay on CP215 and in the assay on CP217 was “inactive” throughout. Besides, the Potency entry in the assay with CP237, with CP238, with CP247, in the assay with CP250, with CP252 and in the assay with CP256 was “inactive” each time. Also, the Potency entry in the assay with CP260 and in the assay with CP262 was “inactive” throughout.
Consider `O=C(O)P(=O)(O)O`, for which the Potency entry in the assay on ATS189, in the assay on ATS95, in the assay on C2A, with CP185, in the assay with CP191 and with CP192 was “inactive” throughout. In addition, the Potency result with CP194, with CP201, with CP203, with CP211, with CP215 and with CP217 was “inactive” in each case. In addition, the Potency entry in the assay on CP237, in the assay with CP238, with CP247, with CP250, with CP252 and with CP256 was “inactive” in each case. Moreover, the Potency entry with CP260 and in the assay with CP262 was “inactive” in each case.
Regarding `c1ccc(-c2nc[nH]c2-c2ccccc2)cc1`, the Potency result with ATS189, in the assay with ATS95, in the assay on C2A, in the assay on CP185, with CP191 and in the assay with CP192 was “inactive” each time. The Potency result in the assay with CP194, with CP201, with CP203, in the assay on CP211, in the assay with CP215 and with CP217 was “inactive” each time. Moreover, the Potency entry with CP237, in the assay with CP238, in the assay on CP247, in the assay with CP250, in the assay on CP252 and in the assay with CP256 was “inactive” throughout. Further, the Potency result in the assay with CP260 and in the assay on CP262 was “inactive” throughout.
